# Test results as given in the supplement of paper PMC8728848.
# Only a selection was taken, and the strongest signals are over-represented in it overall.
# B1: Gal 3 (Homo sapiens), P17931 (protein)
# chain: MADNFSLHDALSGSGNPNPQGWPGAWGNQPAGAGGYPGASYPGAYPGQAPPGAYPGQAPPGAYHGAPGAYPGAPAPGVYPGPPSGPGAYPSSGQPSAPGAYPATGPYGAPAGPLIVPYNLPLPGGVVPRMLITILGTVKPNANILDFQRGNDVAFHFNPRFNENNRRVIVCNTLLDNNWGREERQSVFPFESGKPFKIQVLVEPDHFKVAVNDAHLLQYNHRVKKLNEISKLGISGDIDLTSASYTMI
# What was measured:
# Experiment in all cases: glycan array binding signal (z-score within array); higher = stronger binding
# Settings in all cases: glycan notation: IUPAC condensed, linker removed; mutation: K176L
# [1] = biological target: Fuc(a1-2)Gal(b1-4)GlcNAc(b1-3)Gal(b1-4)GlcNAc
# Outline: (§1)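 Negative Z-scores can be read as non-binding. The Z-score is calculated within each array and then averaged across arrays of one protein sequence at different concentrations or buffers and across linkers. Arrays, 3228 in all, were curated from the Consortium for Functional Glycomics database and kept only where the protein sequence was available.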
# [2] = biological target: Fuc(a1-2)Gal(b1-4)GlcNAc(b1-3)Gal(b1-4)GlcNAc(b1-3)Gal(b1-4)GlcNAc
# Outline: as §1
# [3] = biological target: Fuc(a1-2)[Gal(a1-3)]Gal(b1-3)GlcNAc(b1-2)Man(a1-3)[Fuc(a1-2)[Gal(a1-3)]Gal(b1-3)GlcNAc(b1-2)Man(a1-6)]Man(b1-4)GlcNAc(b1-4)GlcNAc
# Outline: as §1
# [4] = biological target: Fuc(a1-2)[Gal(a1-3)]Gal(b1-4)GlcNAc(b1-2)Man(a1-3)[Fuc(a1-2)[Gal(a1-3)]Gal(b1-4)GlcNAc(b1-2)Man(a1-6)]Man(b1-4)GlcNAc(b1-4)GlcNAc
# Outline: as §1
# [5] = biological target: Fuc(a1-2)[GalNAc(a1-3)]Gal(b1-4)GlcNAc
# Outline: as §1
# [6] = biological target: Fuc(a1-2)[GalNAc(a1-3)]Gal(b1-4)GlcNAc(b1-3)Gal(b1-4)GlcNAc(b1-3)Gal(b1-4)GlcNAc
# Outline: as §1
# [7] = biological target: Fuc(a1-3)[Gal(b1-4)]GlcNAc
# Outline: as §1
# [8] = biological target: Fuc(a1-3)[GalNAc(b1-4)]GlcNAc
# Outline: as §1
# [9] = biological target: Gal(a1-4)Gal(b1-3)GlcNAc(b1-2)Man(a1-3)[Gal(a1-4)Gal(b1-3)GlcNAc(b1-2)Man(a1-6)]Man(b1-4)GlcNAc(b1-4)GlcNAc
# Outline: as §1
# Gal(a1-4)Gal(b1-4)Glc = biological target: Gal(a1-4)Gal(b1-4)Glc
# Outline: as §1
# Gal(b1-3)GalNAc = biological target: Gal(b1-3)GalNAc
# Outline: as §1
# [10] = biological target: Gal(b1-3)GalNAc(b1-3)Gal(a1-4)Gal(b1-4)Glc
# Outline: as §1
# [11] = biological target: Gal(b1-3)GlcNAc(b1-3)Gal(b1-4)GlcNAc(b1-6)[Gal(b1-3)GlcNAc(b1-3)]Gal(b1-4)Glc
# Outline: as §1
# [12] = biological target: Gal(b1-3)[Fuc(a1-4)]GlcNAc(b1-3)Gal(b1-4)[Fuc(a1-3)]GlcNAc
# Outline: as §1
# [13] = biological target: Gal(b1-3)[GlcNAc(b1-6)]GalNAc
# Outline: as §1
# [14] = biological target: Gal(b1-4)GalNAc(b1-3)[Fuc(a1-2)]Gal(b1-4)GlcNAc
# Outline: as §1
# [15] = biological target: Gal(b1-4)GlcNAc(b1-2)Man(a1-6)[Man(a1-3)]Man(b1-4)GlcNAc(b1-4)GlcNAc
# Outline: as §1
# [16] = biological target: Gal(b1-4)GlcNAc(b1-3)Gal(b1-4)Glc
# Outline: as §1
# [17] = biological target: Gal(b1-4)GlcNAc(b1-3)Gal(b1-4)GlcNAc(b1-3)Gal(b1-4)GlcNAc
# Outline: as §1
# [18] = biological target: Gal(b1-4)GlcNAc(b1-3)[Gal(b1-4)GlcNAc(b1-6)]GalNAc
# Outline: as §1
# [19] = biological target: Gal(b1-4)GlcNAc(b1-6)[Gal(b1-3)]GalNAc
# Outline: as §1
# Gal3S6S(b1-4)GlcNAc6S = biological target: Gal3S6S(b1-4)GlcNAc6S
# Outline: as §1
# Gal6S(b1-4)Glc = biological target: Gal6S(b1-4)Glc
# Outline: as §1
# GalNAc(a1-3)GalNAc = biological target: GalNAc(a1-3)GalNAc
# Outline: as §1
# [20] = biological target: GlcNAc(a1-4)Gal(b1-3)GlcNAc
# Outline: as §1
# [21] = biological target: GlcNAc(a1-4)Gal(b1-4)GlcNAc(b1-3)Gal(b1-4)GlcNAc(b1-3)Gal(b1-4)GlcNAc
# Outline: as §1
# GlcNAc(b1-3)Gal(b1-4)Glc = biological target: GlcNAc(b1-3)Gal(b1-4)Glc
# Outline: as §1
# [22] = biological target: Kdn(a2-3)Gal(b1-4)[Fuc(a1-3)]GlcNAc
# Outline: as §1
# Man(a1-2)Man(a1-3)Man = biological target: Man(a1-2)Man(a1-3)Man
# Outline: as §1
# [23] = biological target: Man(a1-2)Man(a1-6)[Man(a1-3)]Man(a1-6)[Man(a1-2)Man(a1-2)Man(a1-3)]Man(b1-4)GlcNAc(b1-4)GlcNAc
# Outline: as §1
binder,measurement,setting,value
B1,glycan array binding signal (z-score),[1],5.06
same,glycan array binding signal (z-score),[2],5.51
same,glycan array binding signal (z-score),[3],5.21
same,glycan array binding signal (z-score),[4],7.87
same,glycan array binding signal (z-score),[5],0.393
same,glycan array binding signal (z-score),[6],5.28
same,glycan array binding signal (z-score),[7],-0.265
same,glycan array binding signal (z-score),[8],-0.262
same,glycan array binding signal (z-score),[9],-0.258
same,glycan array binding signal (z-score),Gal(a1-4)Gal(b1-4)Glc,-0.267
same,glycan array binding signal (z-score),Gal(b1-3)GalNAc,-0.269
same,glycan array binding signal (z-score),[10],-0.262
same,glycan array binding signal (z-score),[11],0.682
same,glycan array binding signal (z-score),[12],-0.273
same,glycan array binding signal (z-score),[13],-0.27
same,glycan array binding signal (z-score),[14],-0.267
same,glycan array binding signal (z-score),[15],-0.271
same,glycan array binding signal (z-score),[16],1.53
same,glycan array binding signal (z-score),[17],5.22
same,glycan array binding signal (z-score),[18],-0.256
same,glycan array binding signal (z-score),[19],-0.268
same,glycan array binding signal (z-score),Gal3S6S(b1-4)GlcNAc6S,-0.261
same,glycan array binding signal (z-score),Gal6S(b1-4)Glc,-0.27
same,glycan array binding signal (z-score),GalNAc(a1-3)GalNAc,-0.27
same,glycan array binding signal (z-score),[20],-0.259
same,glycan array binding signal (z-score),[21],5.87
same,glycan array binding signal (z-score),GlcNAc(b1-3)Gal(b1-4)Glc,-0.271
same,glycan array binding signal (z-score),[22],-0.27
same,glycan array binding signal (z-score),Man(a1-2)Man(a1-3)Man,-0.268
same,glycan array binding signal (z-score),[23],-0.263
